# High-throughput results deposited in PubChem by National Center for Advancing Translational Sciences (NCATS).
# In the library only some 3.6% were active in any assay of this set; here they are far more common.
# FUS suppressor = FUS proteinopathy suppression in yeast | S. cerevisiae FUS-expressing, growth rescue, OD600, 24 h | AID 1347120 | Potency, µM (top dose mostly 76.6 µM), most hits filed as activators | actives 0.24% (n = 390,000);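 further: plate controls were DMSO vehicle for no effect and reference control for full effect; nearly all actives have a fitted effect of over 55% in size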
#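 Cultures pregrown in 2.5% raffinose medium are shifted to minimal medium containing 2% galactose to express toxic FUS. Compounds are tested at several concentrations. After 24hr at 30C, growth is quantified at 600 nm absorbance.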
# Abeta yeast res = restores growth of yeast expressing A-beta42 peptide; yeast expressing A-beta42, growth rescue, OD600, 48 h; response scale: 0% DMSO, 100% iron-clioquinol control; Potency, µM (doses to about 46.1 µM), actives largely listed as activators; actives 0.063% (n = 410,000); AID 1347071; further: nearly all actives have a fitted effect of over 55% in size
#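 Growth rescue measured by 600 nm absorbance after 48 h yeast culture at 30 C with compound. Values normalized between DMSO and an equimolar ferric chloride plus clioquinol control.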
# TDP-43 yeast inh = rescues yeast growth from TDP-43 toxicity; TDP-43 expressing yeast growth rescue, BacTiter-Glo, 24 h; Potency, µM (highest dose often 46.1 µM), for the others: at the highest dose growth rescue (activation), most hits filed as activators; actives 1.8% (n = 410,000); AID 652104; further: % of control where 0% means no effect; nearly all actives have a fitted effect of over 50% in size
#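 Yeast cells expressing TDP-43 under galactose induction are exposed to compounds for 24 hr at 30 deg C. BacTiter-Glo luminescence measures growth, so protective compounds score as activators.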
# aSyn yeast inh = inhibitors of alpha-synuclein toxicity in yeast. Yeast expressing alpha-synuclein, growth rescue, BacTiter-Glo, 24 h. Potency, µM (doses to about 46.1 µM), without a hit: top-dose growth rescue (activation), most hits filed as activators. actives 0.14% (n = 370,000). AID 652106; further: % of control where 0% means no effect; nearly all actives have a fitted effect of over 65% in size
#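 Readout is rescue of growth in alpha-synuclein-expressing yeast, so inhibitors of toxicity appear as activators. Growth after 24 hr at 30 deg C in galactose medium is quantified by luminescence.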
# MmCpn inh = inhibitors of Methanococcus maripaludis chaperonin TRiC (MmCpn); purified Mm-Cpn ATPase, ADP Transcreener TR-FRET; Potency, µM (top dose mostly 76.9 µM), inactives show at the highest dose activity, negative = inhibition, most hits filed as inhibitors; actives 0.031% (n = 330,000); further: on the % scale 0 is the no-effect control and ±100 the full control effect; nearly all actives have a fitted effect of over 80% in size
#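 Inhibition of chaperonin ATP hydrolysis is measured as reduced ADP production, detected by competitive TR-FRET in which signal falls with ADP. Final enzyme 25 nM and ATP 10 uM, reacted 30 min at 37°C.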
# ClpP mod = qHTS Assay for Activators of ClpP | ATP-dependent Clp protease proteolytic subunit (Bacillus subtilis (strain 168)), P80244 | purified B. subtilis ClpP, FRET peptide cleavage, 20 min | actives 1.9% (n = 340,000) | Potency, µM (doses to about 57.5 µM), for inactives: at the top dose activity change, negative = active; active means well fitted falling curve with a large enough effect; inconclusive means small, poorly fitted or top-dose-only effect; inactive means no such curve, though single readings can be large or run the other way; further: the source files actives as falling curves though it sought activators and does not explain the sign; nearly all actives have a fitted effect of over 65% in size
#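 FRET quenching reversal measured ClpP activation: 10 microg/mL B. subtilis ClpP at pH 8 with the FRET-FV decapeptide, read at 430 nm after 320 nm excitation. The 20-min minus 0-min signal was scaled between DMSO/no-enzyme wells and ADEP (5.8 microM final).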
# * hit, by the source's call; i = inactive; ? = inconclusive; . = no result shown; ! = not active in a repeat; [ ] = remark or other dose. Unless noted, the call rests on the fitted dose curve; in most records, active means well fitted curve in the direction sought with a large enough effect; inconclusive means small, poorly fitted or top-dose-only effect, or another doubt; inactive means no such curve, though single readings can be large; an effect the other way counts as inactive or inconclusive. Potency means the concentration at half of the fitted maximal effect.
SMILES,FUS suppressor,Abeta yeast res,TDP-43 yeast inh,aSyn yeast inh,MmCpn inh,ClpP mod
Cc1cccn2c(=O)c(/C=C(\C#N)c3nc4ccccc4n3C)c(Oc3ccc(Br)cc3)nc12,i,i,-12.5%,.,.,-17.9%
CCn1ncc(Br)c1C(=O)Nc1ccccc1C(=O)OC,i,i,14.1µM*,-7.1%,.,0.1%
COc1cccc(C2CC(=O)Nc3c2ccc(C)c3C)c1OC (centres undefined),i,i,17.8µM*,.,.,0.2%
CN(C)c1c(Br)cc(C=O)cc1Br,.,.,.,0.8%,.,0.8%
CCOC(=O)c1c(C)[nH]c(O)c1C=Nc1ccc(C(F)(F)F)cc1,i,i,3.16µM*,-6.1%,-0.4%,-0.6%
COc1ccc(CCC(=O)NCCOc2ccc(Cl)cc2)cc1,i,i,8.91µM*,2.1%,-0.6%,-1.1%
Cc1ccc(Cn2ccnc2SCC(=O)Nc2nc3ccccc3s2)cc1,?,i,22.4µM*,.,.,-4.9%
Cc1ccccc1CCNCc1c(C(=O)O)c(C)n(Cc2c(F)cccc2Cl)c1C,i,i,-14.6%,.,.,-1.0%
Cn1nccc1-c1coc2c(C(=O)NCc3ccccc3)cccc12,i,i,3.55µM*,14.2%,.,-14.2%
COc1cc2nc(Nc3ccc(C)c(C)c3)nc(N)c2cc1OC,i,i,16.3%,-1.5%,2.8%,?
CCN1C(=O)[C@H]2[C@@H](c3ccc(-c4ccc(OC)cc4)c(OC)c3)N[C@@](Cc3ccccc3)(C(=O)OC)[C@H]2C1=O,?,i,28.2%,5.6%,0.1%,25.1µM*
CCOC(=O)C1=C(N)N2C(=O)C(C)SC2=C(C(=O)OC)C1c1cccc(OC)c1 (centres undefined),i,i,20µM*,1.2%,-2.7%,-2.8%
CC(=O)c1cccc(NC(=O)c2cccc3c(-c4cccnc4)coc23)c1,i,i,?,1.3%,.,-2.7%
CCC(C)NC(=O)Cn1c(=O)c2cccn2c2ccc(F)cc21 (centres undefined),i,i,-0.7%,.,.,-16.3%
C[C@H]1[C@@H](OC(=O)Oc2ccc([N+](=O)[O-])cc2)CC[C@@]23CCCN2C(=O)CCC[C@@H]13,i,.,.,.,.,.
CCOCCc1nn2c(=O)cc(COC(=O)c3cccc(C)c3)nc2s1,?,i,4.9%,.,.,-1.3%
COc1ccc(-c2nc(C#N)c(NCc3ccccc3Cl)o2)cc1OC,i,i,-17.1%,-0.9%,-0.4%,?
CCOC(=O)[C@]12CCCC=C1N(CCCOC)C(=O)[C@@H]2CC(=O)N1CCC(c2ccccc2)CC1,i,.,.,.,.,.
COc1cccc(NC(=O)c2nnn(Cc3ccc(OC)c(Br)c3)c2N)c1,i,i,21.3%,.,.,-15.6%
CCn1c(-c2cc3c(C(F)(F)F)nn(C)c3s2)n[nH]c1=S,i,i,28.5%,5.9%,-4.6%,28.2µM*
Cc1cc(SCC(=O)O)nc2ccccc12,i,i,26.2%,5.1%,-2.6%,.
O=C(N1CCC(n2nc(-c3ccccc3)oc2=O)CC1)C1(c2ccc(Cl)cc2)CC1,?,.,22.4µM*,?,0.2%,-0.3%
c1coc(C2Nc3ccccc3-c3nc4ccccc4n32)c1 (centres undefined),i,i,-0.6%,-22.8%,-3.1%,2.82µM*
O=C1c2ccsc2SCCN1Cc1ccc(Cl)cc1,i,i,22.4µM*,16.6%,-0.1%,-2.8%
COc1ccc(-c2nc3ccccc3o2)cc1OC,i,i,2.4%,0.4%,-1.5%,3.9%
SMILES,FUS suppressor,Abeta yeast res,TDP-43 yeast inh,aSyn yeast inh,MmCpn inh,ClpP mod
CN(C)S(=O)(=O)Oc1ccccc1C(=O)Nc1ccc(F)cc1F,i,i,-7.7%,-1.1%,-4.0%,.
CC(=O)N1CCc2cc(S(=O)(=O)NC(CC(C)C)C(=O)NCCc3ccc(C)cc3)ccc21 (centres undefined),i,i,29.5%,.,.,0.3%
CCNC(=S)N=Nc1c(O)[nH]c2ccc([N+](=O)[O-])cc12,i,i,-1.2%,-5.2%,0.8%,.
COCCOC(=O)C1=C(C)NC(=O)NC1c1cn(-c2ccccc2)nc1-c1cccs1 (centres undefined),i,i,2.0%,3.2%,-3.9%,-6.0%
CC(C)[C@H](N)C(=O)N[C@@H](Cc1ccccc1)C(=O)N1CCC2CCN(S(=O)(=O)c3ccccc3)CC21 (some centres undefined),i,.,.,.,.,.
COc1ccccc1NC(=O)C1=C(C)Nc2c(C(=O)Nc3ccc(F)cc3)cnn2C1c1cccc([N+](=O)[O-])c1 (centres undefined),i,i,0.0%,.,.,-3.5%
COc1ccc2[nH]c3c(c2c1)CCN1C(=O)C(CC(=O)NCCC2=CCCCC2)C[C@H](C(=O)N(C(C)C)C(C)C)[C@@]31C (some centres undefined),?,i,?,-5.3%,-1.3%,0.1%
Cc1ccc(CNC(=O)C2CCN(S(=O)(=O)c3cn(C)cn3)CC2)cc1,i,i,8.8%,.,.,-2.4%
O=C(N/N=C\c1cccc([N+](=O)[O-])c1O)C1COc2ccccc2O1 (centres undefined),i,i,11.2µM*,6.31µM*,0.3%,-0.5%
O=C1CCCC2=C1C1(CCCC1)N=C(Nc1nc3ccccc3s1)N2,i,i,-22.6%,-5.5%,1.2%,28.2µM*
COc1ccc(-c2nn(-c3ccccc3)cc2C(=O)N(C)CC(=O)Nc2cccc(F)c2)cc1,?,i,?,1.7%,3.0%,-5.8%
CCc1ccc(NC(=O)C2CCN(c3ccc(Sc4ccc(C)cc4)nn3)CC2)cc1,i,i,10.9%,.,.,-11.2%
COc1cccc(NC(=O)Cc2nc(-c3ccccc3)sc2-c2ccc(C)cc2)c1,i,i,-14.8%,1.3%,39.8µM*,.
COc1cccc(NC(=O)N2CCN(c3cccc(C)c3C)CC2)c1,i,i,12.6µM*,-0.2%,2.1%,-1.9%
CCCCOC(=O)c1ccc(NC(=O)Cc2coc3ccc(C(C)C)cc23)cc1,i,i,-13.7%,.,.,-6.0%
Cc1c(C(=O)OC(C)C)sc(NC(=O)C2c3ccccc3Oc3ccccc32)c1C(=O)OC(C)C,?,i,22.4%,.,.,?
CC(C)c1nn2c(=O)cc(COC(=O)c3ccc(NC(=O)c4cccs4)cc3)nc2s1,i,i,26.2%,.,.,0.5%
CC(C)C(=O)NC(c1ccccc1Cl)c1c(O)ccc2ccccc12 (centres undefined),i,i,-16.6%,-0.8%,-0.6%,25.1µM*
N=C1SCC(=O)N1c1ncc(Cc2ccccc2Cl)s1,i,i,?,10.6%,2.9%,.
CCN1CCN(CC(=O)Nc2c(OC)cccc2OC)CC1,i,i,-15.1%,1.4%,-1.6%,22.4µM*
